Laboratory results: PubChem BioAssay (Tox21)
Inconclusive results are not listed. Activity calls are given as the source filed them. Unless noted, calls come from the whole dose curve.

Experiments:
[1] = Nuclear factor erythroid 2-related factor 2/antioxidant responsive element (Nrf2/ARE) small molecule agonists: luciferase reporter gene qHTS assay in human keratinocytes (AID 1919969); note: nearly all actives have a fitted effect of over 35% in size; note: potency is the fitted concentration of half-maximal effect
[2] = biological target: Gonadotropin-releasing hormone receptor (Homo sapiens) (UniProt P30968); test: Human gonadotropin-releasing hormone receptor (GnRHR) small molecule agonists, calcium flux assay in GnRHR-HEK293 cells (AID 1920063); note: nearly all actives have a fitted effect of over 35% in size
Procedure, shortened: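 We seeded human GnRHR-expressing HEK293 cells for 18 hours, loaded them with calcium dye for an hour at 37 C, added test compounds, and recorded fluorescence intensity kinetically for three minutes.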

[3] = biological target: KiSS-1 receptor (Homo sapiens) (UniProt Q969F8); test: Human kisspeptin (KISS1R) small molecule agonists, calcium flux assay in KISS1R-HEK293 cells (AID 1920064; active = well fitted activation curve with a large enough effect in the repeat runs)
Procedure, shortened: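 Kinetic calcium assay, 1 s sampling over 3 min at Ex/Em 480/540, in HEK293 cells engineered with human KISS1R; compounds delivered in DMSO after 1 h dye loading.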

[4] = G protein-coupled receptor (GPCR) small molecule agonists, calcium flux assay: HEK293 wild type cell line counter screen (AID 1920065)
Procedure, shortened: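 Calcium-sensitive dye, loaded 1 h at 37 C into cells cultured 18 h, reports compound-evoked calcium release as fluorescence (Ex/Em 480/540), measured over 3 min. Agonist mode; 15-point titrations, triplicate.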

[5] = p53 small molecule agonists, cell-based qHTS assay with human liver microsomes (AID 1963577);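 note: p53 response element beta-lactamase reporter cells with liver microsomes plus NADPH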
Procedure, shortened: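 p53RE-bla cells; 5 h settle, 37 C/5% CO2; cpd + HLM 0.5 mg/mL + NADPH 0.5 mg/mL (final); 16 h 37 C; LiveBLAzer 2 h RT dark; fluorescence readout.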

[6] = p53 small molecule agonists, cell-based qHTS assay with rat liver microsomes (AID 1963578)
Procedure, shortened: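 Rat liver microsome activation: microsomes 0.5 mg/mL, NADPH 0.5 mg/mL final; p53RE-bla cells, 16 h 37 C; LiveBLAzer readout, 2 h RT dark.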

[7] = p53 small molecule agonists, cell-based qHTS assay with rat liver microsomes: qHTS cell viability counter screen (AID 1963580); note: nearly all actives have a fitted effect of over 45% in size
Procedure, shortened: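 HCT-116 p53RE-bla, 4,000 cells/well, 5 h pre-incubation; cpd + rat liver microsomes 0.5 mg/mL + NADPH 0.5 mg/mL (final); 16 h, 37 C; CellTiter-Glo, 30 min RT; luminescence.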

[8] = p53 small molecule agonists, cell-based qHTS assay: qHTS cell viability counter screen (AID 1963581); note: nearly all actives have a fitted effect of over 45% in size
Procedure, shortened: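 Following 5 h attachment, HCT-116 p53RE-bla cells took up compound for 16 h at 37 C; the reporter was read with B/G FRET substrate (2 h RT), and viability then via CellTiter-Glo ATP luminescence.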

[9] = p53 small molecule agonists, cell-based qHTS assay (AID 1963582; active = well fitted activation curve with a large enough effect in the signal ratio in the repeat runs, not every such curve was filed as active; the % refers to the signal ratio)
Procedure, shortened: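 In this cell-based concentration-response screen, a p53 response element drives beta-lactamase; cells received DMSO-borne compounds after 5 h culture and were incubated a further 16 h before FRET substrate development.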

[10] = biological target: 5-hydroxytryptamine receptor 2A (Homo sapiens) (UniProt P28223); test: 5-hydroxytryptamine receptor 2A (HTR2A) small molecule antagonists, cell-based qHTS assay (AID 1963586); note: nearly all actives have a fitted effect of over 45% in size; note: potency is the fitted concentration of half-maximal effect
Procedure, shortened: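 Antagonist-mode intracellular calcium assay: DOI (4 nM) added after 5 min compound pre-incubation at room temperature to dye-loaded HTR2A-CHO cells. Fluorescence followed for 3 min, sampled every second.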

[11] = biological target: Muscarinic acetylcholine receptor M1 (Homo sapiens) (UniProt P11229); test: Cholinergic receptor muscarinic 1 (CHRM1) small molecule agonists, cell-based qHTS assay (AID 1963589); note: nearly all actives have a fitted effect of over 35% in size
Procedure, shortened: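 Measures agonist-induced intracellular calcium rise. Stable human CHRM1 CHO line, 1 h dye load at 37 C, compounds from DMSO, kinetic fluorescence read.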

[12] = cAMP Responsive Elements (CRE) small molecule agonists, cell-based qHTS assay (AID 1963590)
Procedure, shortened: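 A CRE-responsive beta-lactamase reporter in HEK 293T cells was used. Treatment ran 3 h at 37 C; detection used LiveBLAzer B/G FRET substrate for 2 h at room temperature.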

[13] = biological target: Beta-2 adrenergic receptor (Homo sapiens) (UniProt P07550); test: Adrenergic beta2 receptor (ADRB2) small molecule agonists, cell-based qHTS assay (AID 1963593);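 note: CHO cells stably overexpressing human ADRB2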
Procedure, shortened: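 CHO cells stably over-expressing ADRB2 were plated overnight at 37C, then dosed with compounds plus a stimulation mix containing 100uM IBMX and 25uM Ro-20-1724 for 0.5hr at room temperature. cAMP was measured by HTRF competition, 1hr.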

[14] = biological target: D(2) dopamine receptor (Homo sapiens) (UniProt P14416); test: Dopamine D2 receptor (DRD2) small molecule agonists, cell-based qHTS assay (AID 1963594); note: nearly all actives have a fitted effect of over 35% in size
Procedure, shortened: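 cAMP accumulation in DRD2-HEK293 cells measured by HTRF after 1 h detection; compounds added 10 min before NKH477 (200nM […]) forskolin-analogue stimulation, 30 min at room temperature, with Ro20-1724 present at 0.1 mM final.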

[15] = biological target: D(2) dopamine receptor (Homo sapiens) (UniProt P14416); test: Dopamine D2 receptor (DRD2) small molecule antagonists, cell-based qHTS assay (AID 1963595; active = well fitted inhibition curve with a large enough effect in the signal ratio in the repeat runs, with a control signal flat; the % refers to the signal ratio)
Procedure, shortened: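 HEK293 cells stably expressing DRD2 were preincubated with 0.1 mM Ro20-1724, then with compound for 10 min at room temperature. Cells were stimulated with 200 nM NKH477 plus 12 nM quinpirole for 30 min, and cAMP was read by HTRF.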

[16] = p53 small molecule agonists, cell-based qHTS assay with human liver microsomes: qHTS cell viability counter screen (AID 1963579); note: nearly all actives have a fitted effect of over 45% in size
Procedure, shortened: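 Luminescent CellTiter-Glo read-out, 30 min at room temperature, gauged cytotoxicity in p53RE-bla cells exposed 16 h at 37 C to DMSO-dissolved compounds with metabolic activation by human liver microsomes and NADPH, each 0.5 mg/mL final.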

[17] = biological target: 5-hydroxytryptamine receptor 2A (Homo sapiens) (UniProt P28223); test: 5-hydroxytryptamine receptor 2A (HTR2A) small molecule agonists, cell-based qHTS assay (AID 1963587); note: nearly all actives have a fitted effect of over 30% in size
Procedure, shortened: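 Kinetic calcium-flux fluorescence (2 min, 1 sec intervals) after compound addition in agonist mode. HTR2A-CHO cells were cultured 18 h, then dye-loaded 1 h at 37 C.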

[18] = biological target: Muscarinic acetylcholine receptor M1 (Homo sapiens) (UniProt P11229); test: Cholinergic receptor muscarinic 1 (CHRM1) small molecule antagonists, cell-based qHTS assay (AID 1963588); note: nearly all actives have a fitted effect of over 40% in size
Procedure, shortened: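 CHRM1-CHO calcium-flux assay, antagonist mode. Cells were seeded 18 h, dye-loaded 1 h at 37 C and given compound for 5 min at RT, then acetylcholine was added at 50nM. FDSS fluorescence was read 3 min; 15 concentrations, three runs.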

[19] = cAMP Responsive Elements (CRE) small molecule antagonists, cell-based qHTS assay (AID 1963591; active = well fitted inhibition curve with a large enough effect in the signal ratio in the repeat runs, not every such curve was filed as active; the % refers to the signal ratio)
Procedure, shortened: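 HEK293T cells carrying a CRE-driven beta-lactamase reporter receive compound and NKH477 (0.25 uM final) for 3 h. Fluorescence from LiveBLAzer B/G FRET substrate is read after 2 h at room temperature.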

[20] = biological target: Beta-2 adrenergic receptor (Homo sapiens) (UniProt P07550); test: Adrenergic beta2 receptor (ADRB2) small molecule antagonists, cell-based qHTS assay (AID 1963592); note: series mostly up to about 92 µM; nearly all actives have a fitted effect of over 50% in size
Procedure, shortened: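 Cells (CHO, stable ADRB2 overexpression) incubated 18-20hr at 37C; compounds added from DMSO; agonist mix (1nM isoproterenol, 100uM IBMX, 25uM Ro-20-1724) added; 0.5hr RT; d2-cAMP and anti-cAMP-cryptate added; 1hr RT; 665/615 nm read.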
% is set by controls: 0 for no effect and ±100 for the full control effect.

Sequence of 5-hydroxytryptamine receptor 2A (Homo sapiens) (P28223 whole entry, looked up): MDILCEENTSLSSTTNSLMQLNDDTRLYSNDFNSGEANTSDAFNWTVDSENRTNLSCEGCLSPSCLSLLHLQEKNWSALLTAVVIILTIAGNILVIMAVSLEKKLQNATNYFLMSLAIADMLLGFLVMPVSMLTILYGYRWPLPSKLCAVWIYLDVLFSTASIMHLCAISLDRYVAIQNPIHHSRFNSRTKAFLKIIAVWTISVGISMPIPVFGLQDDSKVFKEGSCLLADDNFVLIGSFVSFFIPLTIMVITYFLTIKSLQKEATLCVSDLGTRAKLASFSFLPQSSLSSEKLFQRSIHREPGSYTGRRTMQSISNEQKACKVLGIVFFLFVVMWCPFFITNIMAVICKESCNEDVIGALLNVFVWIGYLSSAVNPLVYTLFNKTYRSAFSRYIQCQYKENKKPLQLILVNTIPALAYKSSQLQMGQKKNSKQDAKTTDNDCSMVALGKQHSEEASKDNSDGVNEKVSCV
Sequence of D(2) dopamine receptor (Homo sapiens) (P14416 whole entry, looked up): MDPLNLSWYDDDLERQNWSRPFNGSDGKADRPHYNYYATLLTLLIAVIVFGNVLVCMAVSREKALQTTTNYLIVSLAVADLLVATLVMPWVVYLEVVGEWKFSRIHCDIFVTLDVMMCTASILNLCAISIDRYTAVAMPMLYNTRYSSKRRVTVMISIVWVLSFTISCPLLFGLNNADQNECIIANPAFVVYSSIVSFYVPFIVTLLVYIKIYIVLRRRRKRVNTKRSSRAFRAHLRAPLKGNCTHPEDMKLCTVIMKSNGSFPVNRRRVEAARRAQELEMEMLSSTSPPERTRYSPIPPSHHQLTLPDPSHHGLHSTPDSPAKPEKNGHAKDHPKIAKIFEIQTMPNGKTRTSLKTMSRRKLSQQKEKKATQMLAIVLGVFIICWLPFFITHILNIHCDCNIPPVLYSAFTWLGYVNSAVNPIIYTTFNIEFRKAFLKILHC
Sequence of KiSS-1 receptor (Homo sapiens) (Q969F8 whole entry, looked up): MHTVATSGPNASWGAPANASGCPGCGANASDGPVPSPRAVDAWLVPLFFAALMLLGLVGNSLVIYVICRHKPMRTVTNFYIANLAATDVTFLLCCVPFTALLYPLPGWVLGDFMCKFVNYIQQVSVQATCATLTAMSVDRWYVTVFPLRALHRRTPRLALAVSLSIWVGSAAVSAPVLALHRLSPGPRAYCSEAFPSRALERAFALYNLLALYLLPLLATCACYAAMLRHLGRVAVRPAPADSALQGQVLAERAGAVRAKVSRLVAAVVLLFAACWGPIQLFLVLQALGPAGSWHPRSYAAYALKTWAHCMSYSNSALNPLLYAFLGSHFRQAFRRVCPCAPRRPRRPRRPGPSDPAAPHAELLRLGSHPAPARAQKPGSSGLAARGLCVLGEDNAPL
Sequence of Muscarinic acetylcholine receptor M1 (Homo sapiens) (P11229 whole entry, looked up): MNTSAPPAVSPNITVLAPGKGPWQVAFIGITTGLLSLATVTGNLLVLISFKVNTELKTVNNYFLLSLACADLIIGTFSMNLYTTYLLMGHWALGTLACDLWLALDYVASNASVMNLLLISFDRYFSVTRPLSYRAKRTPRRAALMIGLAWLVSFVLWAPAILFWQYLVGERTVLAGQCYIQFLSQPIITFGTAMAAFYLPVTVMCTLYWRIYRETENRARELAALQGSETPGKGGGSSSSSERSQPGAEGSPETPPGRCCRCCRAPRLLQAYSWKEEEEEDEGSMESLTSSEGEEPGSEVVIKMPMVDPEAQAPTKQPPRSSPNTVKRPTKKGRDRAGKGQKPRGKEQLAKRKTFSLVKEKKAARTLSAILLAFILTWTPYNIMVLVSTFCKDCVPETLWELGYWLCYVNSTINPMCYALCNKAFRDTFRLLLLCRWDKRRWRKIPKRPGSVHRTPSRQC
Sequence of Gonadotropin-releasing hormone receptor (Homo sapiens) (P30968 whole entry, looked up): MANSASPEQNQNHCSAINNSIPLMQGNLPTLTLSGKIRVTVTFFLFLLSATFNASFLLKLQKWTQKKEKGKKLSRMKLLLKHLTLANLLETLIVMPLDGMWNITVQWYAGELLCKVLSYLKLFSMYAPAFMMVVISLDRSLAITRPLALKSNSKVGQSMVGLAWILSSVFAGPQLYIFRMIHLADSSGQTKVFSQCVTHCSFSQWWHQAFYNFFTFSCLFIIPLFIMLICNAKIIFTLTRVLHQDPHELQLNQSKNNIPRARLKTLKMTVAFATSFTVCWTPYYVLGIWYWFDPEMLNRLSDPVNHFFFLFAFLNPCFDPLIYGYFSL
Sequence of Beta-2 adrenergic receptor (Homo sapiens) (P07550 whole entry, looked up): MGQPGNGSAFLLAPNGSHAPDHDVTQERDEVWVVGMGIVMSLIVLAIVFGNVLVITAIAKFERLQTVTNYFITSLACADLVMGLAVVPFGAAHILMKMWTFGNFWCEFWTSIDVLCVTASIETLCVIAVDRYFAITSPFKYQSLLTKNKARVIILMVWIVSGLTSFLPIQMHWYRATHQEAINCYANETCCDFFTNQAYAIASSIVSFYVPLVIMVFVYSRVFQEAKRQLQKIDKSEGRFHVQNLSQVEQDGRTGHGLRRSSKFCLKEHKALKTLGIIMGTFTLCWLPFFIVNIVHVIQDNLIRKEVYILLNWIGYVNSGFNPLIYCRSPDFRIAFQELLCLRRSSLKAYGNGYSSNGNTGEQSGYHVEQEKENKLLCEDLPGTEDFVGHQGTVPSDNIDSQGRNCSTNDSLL

CC(C)c1ccc(C#N)cc1
inactive: Potency [1] | Potency [2] | outcome [3] | outcome [4] | Potency [5] | Potency [6] | Potency [7] | Potency [8] | Potency [9] | Potency [10] | Potency [11] | Potency [12] | Potency [13] | Potency [14] | Potency [15]

BrC(Br)C(Br)Br
inactive: Potency [1] | Potency [2] | outcome [3] | outcome [4] | Potency [5] | Potency [6] | Potency [16] | Potency [10] | Potency [17] | Potency [18] | Potency [11] | Potency [12] | Potency [19] | Potency [20] | Potency [14] | Potency [15]

CCCCN1CCCC[C@H]1C(=O)Nc1c(C)cccc1C
inactive: Potency [1] | Potency [2] | outcome [3] | outcome [4] | Potency [5] | Potency [6] | Potency [16] | Potency [8] | Potency [9] | Potency [20] | Potency [13] | Potency [14] | Potency [15]

NC(=O)CC[C@@H]1NC(=O)[C@H](Cc2ccccc2)NC(=O)[C@H](Cc2ccc(O)cc2)NC(=O)CCSSC[C@@H](C(=O)N2CCC[C@H]2C(=O)N[C@@H](CCCN=C(N)N)C(=O)NCC(N)=O)NC(=O)[C@H](CC(N)=O)NC1=O
inactive: Potency [1] | Potency [2] | outcome [3] | outcome [4] | Potency [5] | Potency [6] | Potency [16] | Potency [7] | Potency [9] | Potency [12] | Potency [20] | Potency [13] | Potency [15]

CN[C@@H]1[C@H](O)[C@H](NC)[C@H]2O[C@@]3(O)C(=O)C[C@@H](C)O[C@H]3O[C@@H]2[C@H]1O
inactive: Potency [1] | Potency [2] | outcome [3] | outcome [4] | Potency [5] | Potency [6] | Potency [16] | Potency [9] | Potency [12] | Potency [20] | Potency [14] | Potency [15]

CC[C@@H](N)CO
inactive: Potency [1] | Potency [2] | outcome [3] | outcome [4] | Potency [5] | Potency [6] | Potency [16] | Potency [7] | Potency [8] | Potency [17] | Potency [18] | Potency [11] | Potency [12] | Potency [19] | Potency [20] | Potency [14] | Potency [15]

CCOC(=O)Nc1ccc(NCc2ccc(F)cc2)nc1N
inactive: Potency [1] | Potency [2] | outcome [3] | outcome [4] | Potency [5] | Potency [6] | Potency [16] | Potency [7] | Potency [8] | Potency [10] | Potency [18] | Potency [11] | Potency [12] | Potency [20] | Potency [15]

CC(CNC1CCCCC1)OC(=O)c1ccccc1 (stereo not given)
inactive: Potency [1] | Potency [2] | outcome [3] | outcome [4] | Potency [5] | Potency [6] | Potency [16] | Potency [8] | Potency [9] | Potency [10] | Potency [11] | Potency [12] | Potency [19] | Potency [20] | Potency [14] | Potency [15]

CC(C)(O)c1ccccc1
inactive: Potency [1] | Potency [2] | outcome [3] | outcome [4] | Potency [5] | Potency [6] | Potency [16] | Potency [7] | Potency [9] | Potency [10] | Potency [17] | Potency [18] | Potency [11] | Potency [12] | Potency [19] | Potency [20] | Potency [14]

N=C1C=CC(=C(c2ccc(N)cc2)c2ccc(N)cc2)C=C1
active: Potency [1] 61.1 µM | Potency [10] 8.4 µM
inactive: Potency [2] | outcome [3] | outcome [4] | Potency [5] | Potency [6] | Potency [16] | Potency [8] | Potency [17] | Potency [18] | Potency [11]

CCc1nnc(NS(=O)(=O)c2ccc(N)cc2)s1
inactive: Potency [1] | Potency [2] | outcome [3] | outcome [4] | Potency [5] | Potency [6] | Potency [7] | Potency [8] | Potency [9] | Potency [10] | Potency [17] | Potency [11] | Potency [12] | Potency [19] | Potency [20] | Potency [15]

O=C(c1ccccc1)c1ccc2n1CCC2C(=O)O (stereo not given)
inactive: Potency [1] | Potency [2] | outcome [3] | outcome [4] | Potency [5] | Potency [6] | Potency [16] | Potency [7] | Potency [8] | Potency [20] | Potency [14] | Potency [15]

COc1ccc(-n2nc(CCC(=O)N(C)O)cc2-c2ccc(Cl)cc2)cc1
inactive: Potency [1] | Potency [2] | outcome [3] | outcome [4] | Potency [5] | Potency [6] | Potency [16] | Potency [7] | Potency [9] | Potency [10] | Potency [17] | Potency [11] | Potency [12] | Potency [19] | Potency [20] | Potency [14] | Potency [15]

CCCCNc1ccc(NCCCC)c2c1C(=O)c1ccccc1C2=O
inactive: activity, positive = activation [1] 14.7% [at 19 µM] | activity change [2] -0.141% [at 11.8 µM, stronger effect = higher value] | activation [3] -3.45% [at 15.8 µM] | activation [4] 0.174% [at 11.8 µM] | activation [5] 5.72% [at 13.5 µM] | activation [6] 1.5% [at 13.6 µM] | activity change, negative = cytotoxicity [16] -5.72% [at 13.5 µM] | activity change, negative = cytotoxicity [8] -1.83% [at 13.5 µM] | activation [9] 7.46% [at 13.5 µM] | activity, negative = inhibition [10] -10.8% [at 12.7 µM] | activation [17] -0.354% [at 15.9 µM] | activity, negative = inhibition [18] 4.22% [at 12.6 µM] | activation [11] -0.373% [at 15.8 µM] | activation [12] -1.16% [at 19 µM] | activity change, negative = inhibition [19] -1.01% [at 18.9 µM] | activity change, negative = inhibition [20] 1.56% [at 19 µM] | activation [14] 6.31% [at 19 µM] | activity change, negative = inhibition [15] -5.82% [at 18.9 µM]

CC(=O)c1cccnc1
inactive: Potency [1] | Potency [2] | outcome [3] | outcome [4] | Potency [5] | Potency [6] | Potency [16] | Potency [7] | Potency [9] | Potency [10] | Potency [17] | Potency [12] | Potency [19] | Potency [20] | Potency [14] | Potency [15]
